About 83,000 compounds went through this panel and 20% of them were active in at least one assay; those are over-represented in the sample as a whole.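 Testing used 96-well plates and a 48-hour single-concentration exposure. Example: -40 means 40% of the starting cells died.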 A number with no mark means an inactive call. Activity calls are given as the source filed them. The calls were made as follows: active = growth percent below 10; inactive = the rest.

Test in all cases: NCI-60 one-dose screen, 48 h (100 = growth as untreated, 0 = no growth, -100 = all killed)
What all share (details): 10 µM unless noted

In assay [1] the test system is HCT-15 colon.
Assay [2] relates to HT29 colon.
For assay [3], the system named is SNB-75 CNS.
Assay [4] has as its system SNB-19 CNS.
The subject of assay [5] is U251 CNS.
In assay [6] the test system is PC-3 prostate.
Assay [7] relates to SK-MEL-5 melanoma.
Assay [8] concerns UACC-62 melanoma.
For assay [9], the system named is LOX IMVI melanoma.
For assay [10], the system named is SK-MEL-28 melanoma.

Turning to `COc1ccc(/C=C/C(=O)c2ccc(NC(=O)CSc3nnc(-c4cc(-c5ccccc5)nc5ccccc45)n3-c3ccccc3)cc2)cc1`, the growth in assay [1] was 92.5%; in [2], 98.1%; in assay [3], 100%; in [4], 101%; in assay [5], 102%; in assay [6], 89.9%. Further, the growth in [7] is 97.5%; in assay [8], 87.3%; in assay [9], 96.5%; in assay [10], 98.4%.

Turning to `CC(C)CCSc1nc(Nc2ccccc2)c(C#N)c(-c2ccccc2)n1`, the growth is 55.3% in [1]; 50.7% in assay [2]; -10.1% (active) in assay [3]; 19.3% in [4]; 2.98% (active) in [5]; 68.8% in assay [6]. Further, the growth is 95.2% in assay [7], 89.9% in assay [8], 25.5% in assay [9] and 82.1% in assay [10].

Consider `CNC(=O)c1c(NC(=O)c2ccc(C(C)(C)C)cc2)sc2c(CN(C)C)c(O)ccc12`, for which the growth in [1] was -77.3% (active); in assay [2], 0.0225% (active); in [3], 94.9%; in assay [4], 0.882% (active); in assay [5] it was -29.9% (active); in assay [6], -23.3% (active). Moreover, the growth in assay [7] is -29.5% (active); in assay [8] it was -85.9% (active); in [9] it was -88.5% (active); in assay [10] it was -89.1% (active).

Regarding `Cc1ccc(-c2csc(NC(=O)N3CCN(c4cc5c(cc4F)c(=O)c(C(=O)O)cn5C4CC4)CC3)n2)cc1`, the growth in assay [1] is 9.36% (active); in [2] it was 4.65% (active); in [3], 31.5%; in assay [4] it was 26.9%; in assay [5], 15.4%; in assay [6], 7.37% (active). The growth was -75.2% (active) in assay [7], 3.86% (active) in assay [8], 2.73% (active) in assay [9] and 35% in assay [10].

Consider `O=C1CCC(C(=O)NN(c2ccccc2)c2ccccc2)N1` (stereo not given), for which the growth was 103% in [1]; 111% in assay [2]; 89.2% in assay [3]; 100% in assay [4]; 103% in assay [5]; 14.3% in assay [6]. In addition, the growth in assay [7] is 106%; in assay [8], 94.4%; in [9], 95%; in assay [10], 109%.

Regarding `CCOC(=O)c1ccc2c(c1)c1c(C)c3ccncc3c(C)c1n2C`, the growth in assay [1] is 0.188% (active); in assay [2] it was 3.66% (active); in assay [3], 2.3% (active); in assay [4], 8.59% (active); in assay [5], 0.292% (active); in assay [6], 10.8%. The growth in assay [7] was -59.7% (active); in assay [8], -64.4% (active); in assay [9] it was -19.1% (active); in [10], -28.3% (active).

Turning to `C[C@@H]1O[C@@H](O[C@@H]2C[C@H](c3ccc4c(c3O)C(=O)C3=C(C4=O)[C@@]4(O)C(=O)C[C@](C)(O)C[C@@]4(O)C=C3)O[C@H](C)[C@H]2O)C[C@H](O)[C@@H]1O`, the growth in assay [1] is 98.9%; in assay [2] it was 106%; in [3] it was 86.8%; in assay [4], 91.8%; in assay [5], 97.5%; in assay [6] it was 90.5%. For the same compound, the growth in assay [7] was 100%; in assay [8], 94.2%; in [9], 91%; in assay [10], 113%.

As for `Cc1[nH]c(C(=O)Nc2ccc(C(N)=O)cc2NC(C)C)c(Cl)c1Cl`, the growth in assay [1] is 92.9%; in assay [2] it was 106%; in assay [3], 69%; in assay [4], 103%; in assay [5] it was 91.4%; in assay [6] it was 77.4%. Moreover, the growth in assay [7] is 88.1%; in assay [8], 91.4%; in assay [9], 96.2%; in assay [10], 105%.

For `C[C@@H]1CC[C@@]2(OC1)O[C@H]1C[C@H]3[C@@H]4CC=C5C[C@@H](O[C@@H]6O[C@H](CO)[C@@H](O[C@@H]7O[C@@H](CO)[C@H](O)[C@H]7O)[C@H](O)[C@H]6O[C@@H]6O[C@@H](C)[C@H](O)[C@@H](O)[C@H]6O)CC[C@]5(C)[C@H]4CC[C@]3(C)[C@H]1[C@@H]2C`, the growth is -84.8% (active) in assay [1]; -61.2% (active) in assay [2]; -94.3% (active) in assay [3]; -81.7% (active) in assay [4]; -97.7% (active) in assay [5]; -90.2% (active) in assay [6]. For the same compound, the growth in assay [7] was -89.7% (active); in assay [8], -98% (active); in assay [9] it was -96.7% (active); in assay [10] it was -96.9% (active).

`Cc1cc(F)ccc1S(=O)(=O)Nc1cc(-c2c(O)ccc3ccccc23)c(O)c2ccccc12`: the growth in [1] is 10.7%; in assay [2] it was 52.8%; in assay [3], 46.2%; in [4] it was 37.4%; in assay [5] it was 18.6%; in [6] it was 15.5%. Moreover, the growth in [7] was -63.6% (active); in assay [8], 2.8% (active); in [9] it was 16%; in assay [10], 29.4%.

Take `COc1ccc(C2C(C#N)=C(N)Oc3c2sc2c(Br)cccc32)cc1` (stereo not given): the growth was 19.1% in assay [1]; 5% (active) in [2]; 11.3% in assay [3]; 44.8% in assay [4]; 20.4% in assay [5]; 25.5% in assay [6]. Also, the growth in assay [7] was 29.3%; in assay [8], 10.6%; in assay [9], 29.2%; in assay [10] it was 59.5%.

Take `CCN(CC)CCCNCc1cc(-c2ccccc2)nc2cc(Cl)ccc12`: the growth in [1] is 12.1%; in assay [2], -17.3% (active); in assay [3], 70.8%; in assay [4] it was 68.9%; in assay [5] it was 11.5%; in assay [6], 37%. For the same compound, the growth is -76.9% (active) in assay [7], -61.3% (active) in [8], -20.6% (active) in assay [9] and -92.4% (active) in [10].

As to `N=C(N)c1ccc(-c2ccc(-c3ccc(F)cc3)s2)s1`, the growth is -74.2% (active) in [1]; -76.1% (active) in assay [2]; 81% in assay [3]; -57.5% (active) in assay [4]; -89.7% (active) in assay [5]; -24.2% (active) in assay [6]. For the same compound, the growth is 77.6% in assay [7], -67.9% (active) in assay [8], -67.2% (active) in assay [9] and 83.5% in assay [10].

The record behind these values is PubChem BioAssay (NCI).
